The nature of test [1]: growth inhibition of DIPG glioma cells, dose response, cell-based, SU-DIPG-XIII, MIPE4.0, CellTiter-Glo, qHTS (AID 1347061; cut-off not given, nearly all actives have AC50 up to about 37 µM;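 further: cells exposed to compound for 48 hours before readout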). Particulars: SU-DIPG-XIII viability, CellTiter-Glo ATP luminescence. A general note: ATP-based viability assays read luminescence as a measure of living cells.
Test [2] is described as follows: growth inhibition of DIPG glioma cells, dose response, cell-based, SU-DIPG-IV, MIPE4.0, CellTiter-Glo, qHTS (AID 1347063; cut-off not given, nearly all actives have AC50 up to about 30 µM;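 further: compound exposure lasted 48 hours before the viability readout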). Particulars: SU-DIPG-IV viability, CellTiter-Glo ATP luminescence.
The nature of test [3]: viability loss in pontine glioma line – cell-based, SU-DIPG-XXV, MIPE5.0, CellTiter-Glo, qHTS, dose response (AID 1347065; cut-off not given, nearly all actives have AC50 up to about 26 µM;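 further: cells exposed to compound for 48 hours before ATP readout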). Particulars: CellTiter-Glo ATP luminescence.
Test [4] in a line: SU-DIPG-VI glioma cell viability, MIPE4.0 library, CellTiter-Glo luminescence, qHTS (AID 1347066; cut-off not given, nearly all actives have AC50 up to about 30 µM;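 further: cells exposed to compound for 48 hours before readout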). Particulars: CellTiter-Glo ATP luminescence.
A short description of test [5]: SU-DIPG-XXV glioma cell viability, MIPE5.0 library, qHTS (AID 1347068; cut-off not given, nearly all actives have IC50 up to about 30 µM). On the technique in general: Quantitative high-throughput screening tests each substance at several concentrations.
Test [6] in a line: sensitizers of A549 cells to miR-34 induction, primary screen, imaging, A549 dox-inducible miR-34, nuclei and caspase counts (AID 1347080;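 active means compounds whose cell count with miR-34 switched on is under 0.7 times the count with it off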). Particulars: A549 miR-34 inducible, Hoechst nuclei count, 48 h.
Test [7] can be described thus: survival rescue of mitochondrial mutant cells in low glucose, primary screen, MELAS cybrids, Rieske KO mouse fibroblasts, CellTiter-Glo (AID 1508586;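 active means mean z-score across replicates of 1.96 or higher in either the MELAS or the Rieske mutant cell line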;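 further: z relative to plate mean and SD of compound and empty wells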).
Test [8] is described as follows: growth inhibition of DIPG glioma cells, dose response, cell-based, JHH-DIPG-1, MIPE4.0, CellTiter-Glo, qHTS (AID 1347062; cut-off not given, nearly all actives have AC50 up to about 27 µM;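 on AC50: cells exposed to compound for two days before readout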). The following applies: JHH-DIPG-1 viability, CellTiter-Glo ATP luminescence.
The nature of test [9]: modifiers of HSF1 nuclear foci, imaging, Selleck Cancer Library (AID 1347162; in the data active means plate-normalised HSF1 focus index below about 0.46). Particulars: human cells, at 10 µM; SSMD: measured here: HSF1 foci SSMD mean; cell count: measured here: cell number; plate-normalised HSF1 focus index: stronger effect = lower value.
The nature of test [10]: ovarian cancer cell viability with rucaparib, profiling panel, oncology-focused library, rucaparib conditional (AID 1508598). Particulars: patient-derived ovarian cancer cells, CellTiter-Glo viability, 144 h, stronger effect = lower value.
Where [11] appears, read: stronger effect = lower value, cell number ratio, induced over uninduced.
The mark [12] stands for this setting: measured here: relative caspase fold change +Dox/-Dox.
The mark [13] stands for this setting: measured here: total cells with miR-34 induction, stronger effect = lower value.
Setting [14] is: measured here: total cells without miR-34 induction.
Setting [15] is: MELAS cybrid survival, CellTiter-Glo 48 h, stronger effect = higher value.
Setting [16] is: Rieske KO mouse fibroblast survival, CellTiter-Glo 72 h.

Molecules are shown by their SMILES. Where “and” joins values, the source holds several entries; their conditions need not be identical. Equal entries are not always repeated. Records with an inconclusive call do not appear. Calls of active or inactive are those of the source.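 How the source made its calls, unless noted: active means normalized viability below 100% at a tested concentration; inactive means the rest.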

This note sets out measurements from PubChem BioAssay.

For `CCC(=O)OCC(=O)[C@@]1(OC(=O)CC)[C@@H](C)C[C@H]2[C@@H]3CCC4=CC(=O)C=C[C@]4(C)[C@@]3(F)[C@@H](O)C[C@@]21C`, the AC50 – broadly, the concentration giving half of the maximal activity seen – is 0.00935 µM (active) in test [1] and 2.35 µM (active) in test [2].
With `CCOC(=O)c1c(CSc2ccccc2)n(C)c2cc(Br)c(O)c(CN(C)C)c12`, the call in test [1], in test [4] and in [5] was inactive. Besides, the AC50 in [3] was 20.9 µM (active). For the same compound, the fold change in test [6] (setting [11]) was 0.89 (inactive); in test [6] (setting [12]), 0.958. Moreover, the cell count came to 6100 in [6] (setting [13]) and 6850 in [6] (setting [14]). Besides, the z-score in test [7] (setting [15]) is -0.35 (inactive); in test [7] (setting [16]), -0.358.
For `Cc1c(NC(=O)c2ccc(C(C)(C)C)cc2)cccc1-c1cn(C)c(=O)c(Nc2ccc(C(=O)N3CCOCC3)cc2)n1`, the call in [1], in [4] and in test [5] was inactive. Further, the concentration at half-maximal activity (AC50) in [2] is 10.5 µM (active). In addition, the fold change is 1.11 (inactive) in test [6] (setting [11]) and 0.695 in [6] (setting [12]). Also, the cell count in [6] (setting [13]) worked out at 5460; in test [6] (setting [14]) it was 4900. Further, the z-score was -0.54 (inactive) in test [7] (setting [15]) and -0.156 in [7] (setting [16]).
With `CC(=O)N1CCN(c2ccc(OCc3nn(C)c(C)c3-c3cccc4c(CCCOc5cc(C)c(Cl)c(C)c5)c(C(=O)O)n(Cc5cccnc5)c34)cc2)CC1`, the compound was called inactive in test [1]. The figures for the AC50 in test [2] and in test [4] were 23.5 µM (active) and 20.9 µM (active), respectively.
As for `CCOC(=O)C1=C(C)NC2=C(C(=O)CC(C)(C)C2)C1c1ccc(-c2ccccc2)cc1` (stereo not given), the compound was classed as inactive in [1] and in [5]. The AC50 in [2] is 14.8 µM (active); in test [3], 23.5 µM (active).
In the case of `O=c1c2ccccc2nc2n1CCc1c-2[nH]c2ccccc12`, the compound was called inactive in test [1], in [8] and in [4]. Besides, the fold change in test [6] (setting [11]) was 0.916 (inactive) and 0.956 (inactive); in test [6] (setting [12]), 0.977 and 0.922. Also, the cell count in test [6] (setting [13]) is 6410 and 7870; in test [6] (setting [14]), 6990 and 8230. In addition, the z-score in [7] (setting [15]) was -0.312 (inactive); in [7] (setting [16]), 0.166.
Take `O=C(NOC[C@H](O)CO)c1ccc(F)c(F)c1Nc1ccc(I)cc1F`: the AC50 in test [1] was 1.05 µM (active); in test [8] it was 2.35 µM (active). Besides, the result in [4] was inactive. Further, the fold change in test [6] (setting [11]) was 1.03 (inactive); in test [6] (setting [12]), 2.04. The figures for the cell count in [6] (setting [13]), in test [6] (setting [14]) and in test [9] were 2530, 2470 and 7460, respectively. For the same compound, in test [9], the SSMD amounted to 3.29. In addition, in test [9], the plate-normalised HSF1 focus index is 1.21 (inactive). The viability – broadly, a read-out of living cells in per cent, often relative to untreated cells – in test [10] (at 0.000305 µM, OCI-C5x cells, with rucaparib 10 µM, 100% = cells with rucaparib alone) is 115% (inactive); in test [10] (at 0.000305 µM, OCI-C5x cells, without rucaparib) it was 103% (inactive); in [10] (at 0.000305 µM, OCI-P5x cells, with rucaparib 20 µM, 100% = cells with rucaparib alone), 79.9% (active); in test [10] (at 0.000305 µM, OCI-P5x cells, without rucaparib), 86.4% (active); in test [10] (at 0.00122 µM, OCI-C5x cells, with rucaparib 10 µM, 100% = cells with rucaparib alone), 110% (inactive); in [10] (at 0.00122 µM, OCI-C5x cells, without rucaparib), 103% (inactive). Besides, the viability in test [10] (at 0.00122 µM, OCI-P5x cells, with rucaparib 20 µM, 100% = cells with rucaparib alone) is 73.1% (active); in test [10] (at 0.00122 µM, OCI-P5x cells, without rucaparib), 80% (active); in [10] (at 0.00488 µM, OCI-C5x cells, with rucaparib 10 µM, 100% = cells with rucaparib alone), 111% (inactive); in test [10] (at 0.00488 µM, OCI-C5x cells, without rucaparib) it was 101% (inactive); in test [10] (at 0.00488 µM, OCI-P5x cells, with rucaparib 20 µM, 100% = cells with rucaparib alone) it was 60% (active); in test [10] (at 0.00488 µM, OCI-P5x cells, without rucaparib), 73.8% (active). Further, the viability in [10] (at 0.0195 µM, OCI-C5x cells, with rucaparib 10 µM, 100% = cells with rucaparib alone) was 111% (inactive); in test [10] (at 0.0195 µM, OCI-C5x cells, without rucaparib), 96.8% (active); in test [10] (at 0.0195 µM, OCI-P5x cells, with rucaparib 20 µM, 100% = cells with rucaparib alone) it was 51.1% (active); in [10] (at 0.0195 µM, OCI-P5x cells, without rucaparib), 67.5% (active); in [10] (at 0.0781 µM, OCI-C5x cells, with rucaparib 10 µM, 100% = cells with rucaparib alone) it was 120% (inactive); in [10] (at 0.0781 µM, OCI-C5x cells, without rucaparib), 94.3% (active). In addition, the viability was 46.8% (active) in test [10] (at 0.0781 µM, OCI-P5x cells, with rucaparib 20 µM, 100% = cells with rucaparib alone); 62.3% (active) in test [10] (at 0.0781 µM, OCI-P5x cells, without rucaparib); 98.2% (active) in test [10] (at 0.313 µM, OCI-C5x cells, with rucaparib 10 µM, 100% = cells with rucaparib alone); 86.8% (active) in test [10] (at 0.313 µM, OCI-C5x cells, without rucaparib); 41% (active) in test [10] (at 0.313 µM, OCI-P5x cells, with rucaparib 20 µM, 100% = cells with rucaparib alone); 50.2% (active) in test [10] (at 0.313 µM, OCI-P5x cells, without rucaparib). The viability in test [10] (at 1.25 µM, OCI-C5x cells, with rucaparib 10 µM, 100% = cells with rucaparib alone) is 66.9% (active); in test [10] (at 1.25 µM, OCI-C5x cells, without rucaparib) it was 68.4% (active); in test [10] (at 1.25 µM, OCI-P5x cells, with rucaparib 20 µM, 100% = cells with rucaparib alone), 40.4% (active); in test [10] (at 1.25 µM, OCI-P5x cells, without rucaparib), 44.1% (active); in test [10] (at 5 µM, OCI-C5x cells, with rucaparib 10 µM, 100% = cells with rucaparib alone), 34.4% (active); in test [10] (at 5 µM, OCI-C5x cells, without rucaparib), 37.4% (active). Further, the viability is 30.5% (active) in test [10] (at 5 µM, OCI-P5x cells, with rucaparib 20 µM, 100% = cells with rucaparib alone) and 38.4% (active) in test [10] (at 5 µM, OCI-P5x cells, without rucaparib).
